Consider eleven molecules from PubChem BioAssay (NCATS).

Unmarked numbers belong to inactive results. Activity calls are given as the source filed them. Calls come from the whole dose curve; as a rule, active = well fitted inhibition curve with a large enough effect; inconclusive = small, poorly fitted or top-dose-only effect; inactive = flat fitted curve, though single readings scatter.
Potency is the fitted concentration of half-maximal effect.

Chain of DNA polymerase III PolC-type (Bacillus subtilis (strain 168)) (P13267 whole entry, looked up): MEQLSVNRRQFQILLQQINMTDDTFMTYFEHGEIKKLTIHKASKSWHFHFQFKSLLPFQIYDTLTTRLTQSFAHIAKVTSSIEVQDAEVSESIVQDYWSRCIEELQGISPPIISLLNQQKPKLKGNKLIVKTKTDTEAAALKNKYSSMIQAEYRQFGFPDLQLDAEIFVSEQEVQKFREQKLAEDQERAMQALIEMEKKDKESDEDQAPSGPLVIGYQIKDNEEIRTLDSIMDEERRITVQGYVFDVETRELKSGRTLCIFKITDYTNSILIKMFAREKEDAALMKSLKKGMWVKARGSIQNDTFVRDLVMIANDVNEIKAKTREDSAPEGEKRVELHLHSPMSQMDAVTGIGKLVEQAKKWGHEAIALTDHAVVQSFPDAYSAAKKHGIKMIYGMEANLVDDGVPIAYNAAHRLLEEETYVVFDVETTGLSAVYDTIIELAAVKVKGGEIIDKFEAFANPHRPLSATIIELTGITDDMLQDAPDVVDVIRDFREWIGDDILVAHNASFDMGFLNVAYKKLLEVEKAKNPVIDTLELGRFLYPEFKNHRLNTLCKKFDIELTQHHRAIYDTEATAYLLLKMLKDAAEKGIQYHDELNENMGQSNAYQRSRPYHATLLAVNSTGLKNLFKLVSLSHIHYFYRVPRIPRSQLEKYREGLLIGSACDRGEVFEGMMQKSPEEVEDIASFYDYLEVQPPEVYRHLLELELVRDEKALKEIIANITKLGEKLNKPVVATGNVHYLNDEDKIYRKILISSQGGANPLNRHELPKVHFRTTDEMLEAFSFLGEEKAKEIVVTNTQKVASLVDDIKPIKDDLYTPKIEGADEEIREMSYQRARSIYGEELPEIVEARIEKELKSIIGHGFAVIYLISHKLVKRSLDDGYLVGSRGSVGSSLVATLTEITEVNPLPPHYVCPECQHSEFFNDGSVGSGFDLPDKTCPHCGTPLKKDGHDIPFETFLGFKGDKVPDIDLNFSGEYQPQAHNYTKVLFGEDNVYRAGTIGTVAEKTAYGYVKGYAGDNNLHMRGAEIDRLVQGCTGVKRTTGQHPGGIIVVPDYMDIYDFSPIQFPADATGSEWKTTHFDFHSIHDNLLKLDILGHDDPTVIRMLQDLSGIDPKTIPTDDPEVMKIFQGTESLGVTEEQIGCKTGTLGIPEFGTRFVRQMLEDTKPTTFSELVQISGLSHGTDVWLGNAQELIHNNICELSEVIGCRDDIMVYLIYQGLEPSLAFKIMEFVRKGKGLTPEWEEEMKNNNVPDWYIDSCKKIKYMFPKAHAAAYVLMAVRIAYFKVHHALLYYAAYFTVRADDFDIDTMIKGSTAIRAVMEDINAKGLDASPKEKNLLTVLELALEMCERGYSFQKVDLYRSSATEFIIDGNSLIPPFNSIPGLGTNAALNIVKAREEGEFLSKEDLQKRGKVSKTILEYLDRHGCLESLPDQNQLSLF

For the experiment, the target named is DNA polymerase III PolC-type (Bacillus subtilis (strain 168)) (UniProt P13267). Description: qHTS Validation Assay for the Inhibitors of DNA Replication in Gram-Positive Bacteria (AID 485295).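 For activity change, negative = inhibition: reconstituted holoenzyme with PolC plus beta clamp SSB and primase.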 To be noted: Gram-positive bacterial DNA replication assay; series mostly up to 57.1 µM; activity change, negative = inhibition: at the top concentration. The protocol:
B Subtilis DNA polymerase III holoenzyme complex was assayed for DNA production by fluorescent detection of the double-stranded DNA product with PicoGreen dye. The holoenzyme complex was reconstituted from the following purified protein components: DNA Polymerase III, beta subunit processivity factor, SSB single-stranded DNA binding protein, and Primase. Single-stranded, circular M13Gori was used as a substrate with dNTPs and NTPs also supplied to the substrate reagent. Compounds from the NCGC collection were incubated with the holoenzyme mixture for […] at room temperature to allow binding to occur, and then the reaction was started by the addition of substrate. After 30 min incubation at room temperature, PicoGreen solution containing EDTA was added to stop the reaction and to visualize the double-stranded DNA produced. Reaction progress was measured in a ViewLux CCD imager in fluorescence intensity mode by using 480 nm excitation and 540 nm emission filter set.
1. Thaw screening compounds.
2. Label assay plates. Prepare pipette tips, reagent reservoirs, buffers and controls.
1. Thaw Enzymes, DNA template, Nucleotides and PicoGreen dye concentrate. Thawed enzymes are stable on ice for ~1
week. Other thawed components are stable indefinitely.
2. Prepare sufficient quantities of Enzyme, Substrate and PicoGreen Quench mixes (according to Table II). For the number of
compound plates being screened.
3. Ensure that the tip wash station reservoirs have clean water and turn on recirculating chiller so that the chilled deck position
1. Load 2 uL of EDTA controls (250 mM, Background, 100 % inhibition) and 2 uL of DMSO controls (Negative control, 0%
inhibition) in the screening plates (flat-bottomed black 384-well polypropylene, Greiner Bio-one).
2. Place Enzyme mix reservoir on the chiller position of the liquid handler deck. Make sure that chiller will maintain
temperature of Enzyme mix at 4degC. Substrate mix and PicoGreen Quench can be stored at room temp.
3. Program liquid handling robotics to dispense 18 uL of Enzyme mix into assay plates. Wash tips.
4. Aspirate and dispense 2 uL of compound from compound plates, mix and Incubate at room temperature for 10 minutes.
5. Aspirate 5 ul of Substrate mix, dispense into assay plates and mix by pipetting. Wash tips.
6. Incubate at room temperature (21 +/- 1 deg C) for 20 minutes.
7. Quench reactions by addition of 25 uL PicoGreen Quench mix and mix by pipetting (using HTS robotics or bulk reagent
dispenser such as a Multidrop or uFill). Keep plates in the dark or stacked until ready to read fluorescence.
8. Read fluorescence intensity of plates on plate reader using "Fluorescein (Ex 485 nm/ Em 535 nm, 0.1s)" setting.
Turning to `C1CCC(N=C(NC23CC4CC(CC(C4)C2)C3)N2CCOCC2)CC1`, the “activity change, negative = inhibition” value was -2.96%.
Consider `O=Nc1c(-c2c(O)[nH]c3ccccc23)[nH]c2ccccc12`, for which the “activity change, negative = inhibition” value is -6.06%.
`CCc1ccc(/C=C2/SC(=S)NC2=O)cc1`: the “activity change, negative = inhibition” value was -4.37%.
Same read-out and setting: the result for `N#C/C(=C\c1ccc(O)c(O)c1)C(=O)Nc1ccccc1` reads -5.37%.
In the case of `Nc1c(S(=O)(=O)O)cc(Nc2ccc(Nc3nc(Cl)nc(Nc4ccc(S(=O)(=O)O)cc4)n3)c(S(=O)(=O)O)c2)c2c1C(=O)c1ccccc1C2=O`, the Potency is 5.32 µM (active).
As to `S=C(Nc1ccccc1)Nc1nccs1`, the “activity change, negative = inhibition” value is -6.3%.
Still for that read-out and setting: the result for `CC[N+](CC)(CC)CC` reads -0.432%.
On to `C[C@H](Cc1ccccc1)Nc1ncnc2c1ncn2[C@@H]1O[C@H](CO)[C@@H](O)[C@H]1O`, for which the “activity change, negative = inhibition” value was -2.79%.
Regarding `Cc1cccc(/C=C/c2ccccc2)n1`, the “activity change, negative = inhibition” value is 0.712%.
Regarding `CN1C2CCCC1CC(NC(=O)c1nn(C)c3ccccc13)C2` (stereo unspecified), the “activity change, negative = inhibition” value is 0.991%.
As to `O=C1c2ccccc2C(=O)c2c(NCCc3ccc(O)cc3)ccc(NCCc3ccc(O)cc3)c21`, the “activity change, negative = inhibition” value is -3.93%.
